Assay outcomes: PubChem, Broad Institute
MITF TRPM1 inh: inhibitors of MITF-driven TRPM1 promoter in melanoma cells; SK-MEL-5 TRPM1 promoter luciferase, 24 h; inhibition, % at 12.5 µM; 0.83% of 330,000 active; AID 488899;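 active = mean inhibition across replicates of 60% or more, whatever share of single replicates reaches that level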
PAX8 reporter: lowers PAX8-driven luciferase in RMG-I cells; inhibition, % at 12.6 µM; RMG-I TPO-luciferase reporter, SteadyGlo, 24 h; 1.2% of 360,000 active; AID 652154;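 active = mean replicate inhibition at least 60% with every replicate also reaching 60%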;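 note: luciferase light reporting Pax8 driven TPO promoter activity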
LMP1 NFkB inh: inhibitors of Epstein-Barr LMP1-induced NF-kappaB reporter | LMP1-induced NF-kappaB luciferase reporter cells, luminescence | inhibition, % at 12.5 µM | 0.69% of 350,000 active; in the data active = inhibition above about 41%
EWS-Fli inh: inhibitors of EWS/Fli oncoprotein transcriptional activity | A673 NR0B1-luciferase reporter, viability-normalised | inhibition, % at 12.6 µM | 0.67% of 350,000 active;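 active = mean inhibition of at least 50% after viability correction, with every replicate also passing that limit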;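 note: firefly luciferase signal divided by Alamar Blue viability fluorescence both relative to DMSO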
LGR2 inh: inhibitors of bursicon-induced Drosophila LGR2 receptor cAMP signaling | HEK293 LGR2, CRE-luciferase, bursicon-stimulated, 4 h | inhibition, % at 9.99 µM | 0.35% of 380,000 active | AID 720647;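 active = drop in luminescence signal, shown as inhibition above about 50% in the replicate tests, limit read from the data, passing the limit was not always enough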;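 note: agonist challenge used bursicon conditioned medium at about half maximal strength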
PGC1a acetyl inh: modulators of PGC1a acetylation; U2OS PGC1a acetylation, AlphaScreen anti-acetyl-lysine; with virally co-expressed GCN5 acetyltransferase; inhibition, % at 15.6 µM; 0.17% of 350,000 active; AID 651687;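 active = every replicate shows inhibition of at least 40%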
Numbers stand for hits; n = inactive; u = inconclusive; x = no result shown. Rows were chosen to be rich in hits. Some 2.2% of all compounds tested hit in one or more screens of this group.

SMILES | MITF TRPM1 inh | PAX8 reporter | LMP1 NFkB inh | EWS-Fli inh | LGR2 inh | PGC1a acetyl inh
Cc1cc(C)c(OCCn2ccnc2)c(C)c1 | n | n | 73 | n | x | n
COc1ccc(S(=O)(=O)N2c3ccccc3OCC2C(C)(C)C)cc1 (centres undefined) | n | n | n | 58.2 | n | n
COc1ccc(-n2c(-c3ccc(Br)cc3)c[n+]3c2SC(C)C3)cc1 (centres undefined) | n | 73.7 | n | n | n | n
Cc1ccc(Cl)cc1NC(=S)N/N=C/c1cccc2ccccc12 | n | n | n | 53 | n | n
COCCOC(=O)N1C(=O)[C@@]2(c3cc(C#Cc4ccc(OC)cc4)ccc31)[C@H](C(=O)N1CCN(c3ncccn3)CC1)[C@H]1C(=O)O[C@H](c3ccccc3)[C@H](c3ccccc3)N1[C@@H]2c1ccccc1OCCO | x | x | x | n | x | n
Cc1ccc(C(=O)NNC(=O)CCCN2C(=O)/C(=C/c3ccccc3Cl)SC2=S)cc1 | n | n | n | n | n | x
O=C(Nc1cccnc1)c1cn(-c2ccccc2)nc1-c1cccs1 | n | x | n | x | x | n
CCCN1[C@@H]2c3ccc(-c4ccccc4)c(=O)n3C[C@@H]2[C@@H](CO)[C@@H]1C(=O)NCC1CC1 | x | n | x | n | n | x
C[C@H](CO)N1C[C@H](C)[C@H](CN(C)Cc2ccc(C(F)(F)F)cc2)Oc2ccc(NS(=O)(=O)c3ccc(F)cc3)cc2CC1=O | x | 84.9 | x | n | n | n
COc1ccc(N2CCN(CCNC(=O)c3c(C)cc(=O)oc3C)CC2)cc1 | n | x | 50.7 | x | n | n
OCCOCCN1CCN(C2=Nc3ccccc3Sc3ccccc32)CC1 | n | n | n | n | n | n
CC1CCc2nc(NC(=O)c3ccco3)sc2C1 (centres undefined) | n | x | 60 | x | x | n
O=C(C[C@H]1CC[C@H](NC(=O)C2CCC2)[C@@H](CO)O1)NC1CCC1 | x | n | x | n | n | n
C[C@@H]1CN([C@H](C)CO)C(=O)Cc2cc(NS(C)(=O)=O)ccc2O[C@H]1CN(C)Cc1ccccc1 | x | n | x | n | n | n
CCCNC(=O)Nc1ccc2c(c1)OC[C@@H](C)N(Cc1cccnc1)C[C@H](C)[C@@H](OC)CN(C)C2=O | x | n | x | n | n | n
CCCCC(=O)NC(c1ccccc1OC)c1ccc2cccnc2c1O (centres undefined) | 78.1 | 87.7 | 66.4 | n | n | n
O=C(Nc1nc2cc3c(cc2s1)OCCO3)c1ccco1 | u | x | 68 | 87 | 98 | x
CCOC(=O)C1=C(C)N(C)C(=O)NC1c1ccccc1OC (centres undefined) | n | x | 40 | x | x | n
COc1cccc(C(=O)Nc2ccc3c(c2)OC[C@@H](C)N(C(C)=O)C[C@@H](C)[C@@H](OC)CN(C)C3=O)c1 | x | n | x | n | n | n
Cc1ccccc1-c1nc(-c2cccnc2)no1 | n | n | n | x | x | n
C[C@H](CO)N1C[C@H](C)[C@H](CN(C)Cc2ccc(C(=O)Nc3ccccc3N)cc2)OCCCC[C@H](C)Oc2ccc(NC(=O)C3CCCCC3)cc2C1=O | x | n | x | n | n | n
COCC(=O)Nc1ccc2c(c1)[C@H]1C[C@@H](CC(=O)NCCc3ccccc3)O[C@H](CO)[C@H]1O2 | x | n | x | n | n | n
COc1ccc(OC)c2c1C(=O)C(Cl)=C(Cl)C2=O | 88.3 | 99.6 | n | n | 89.7 | n
Cn1c(C=O)c(-c2ccc3cc[nH]c3c2)c2ccccc21 | n | n | n | n | n | n
Cc1n[nH]c(C)c1CCC(=O)N/N=C/c1c(C)[nH]c2ccccc12 | n | 85 | n | n | n | n
SMILES | MITF TRPM1 inh | PAX8 reporter | LMP1 NFkB inh | EWS-Fli inh | LGR2 inh | PGC1a acetyl inh
O=c1c2c(nc3c(-c4ccc(Cl)cc4)c[nH]n13)CCCC2 | n | n | 53 | x | x | u
Nc1nc(Nc2ccccc2)sc1C(=O)c1ccccc1 | n | n | n | n | 71 | n
COc1ccc(NC(=O)COC(=O)[C@@H]2CCCN2C(=O)c2cccs2)c(OC)c1 | n | x | n | x | x | n
Cc1ccc(O)c(N=CC2=C(O)c3ccccc3C2=O)c1 | n | n | n | x | x | n
CC(NC(=O)CNC(=O)OCc1ccccc1)C(=O)N1CC(O)CC1C(=O)OCc1ccccc1 (centres undefined) | n | x | 65 | x | x | n
C[C@H](CO)N1C[C@H](C)[C@@H](CN(C)C)Oc2ccc(NC(=O)Nc3ccc4c(c3)OCO4)cc2CC1=O | x | n | x | n | n | n
O=C(O)c1cc(/C=C/c2ccc(N3CCOCC3)cc2)nc2ccccc12 | n | n | 59.2 | n | 69.3 | x
COc1cc(CN2CCCC(N3CCN(c4ccccc4C)CC3)C2)cc(Cl)c1O (centres undefined) | n | n | 78 | n | n | n
COc1ccc(C)cc1NC(=O)CNC(c1ccccc1)c1ccc(C)cc1 (centres undefined) | n | n | n | 54.8 | n | x
CC(C)NC(=O)Nc1ccc2c(c1)C(=O)N([C@@H](C)CO)C[C@H](C)[C@@H](CN(C)C(=O)c1ccncc1)OCCCC[C@H](C)O2 | x | n | x | x | n | n
Clc1ccc(-c2csc3ncnc(Cl)c23)cc1 | n | n | n | x | n | x
CCOC(=O)C1=CN(Cc2cccc(-c3cccnc3)c2)S(=O)(=O)N(CC)C1C (centres undefined) | n | n | n | n | n | n
Cc1ccc(/C(N)=N/OC(=O)c2ccc(C)cc2Cl)cc1 | n | n | n | n | 59 | n
Oc1c(Br)cc(/C=N/Nc2ccc(Cl)nn2)cc1Br | n | n | n | n | n | n
COc1cccc(C#Cc2c(C=O)n(C)c3ccccc23)c1 | n | 85 | n | n | n | n
C[C@@H]1CN([C@H](C)CO)C(=O)c2cc(NC(=O)CCCCCC(=O)Nc3ccccc3N)ccc2O[C@H]1CN(C)S(=O)(=O)c1cn(C)cn1 | x | n | x | n | n | n
CCn1c(CCNC(=O)c2ccc(OC)cc2)nnc1SCc1ccc(Cl)cc1Cl | n | x | 66 | x | n | n
O=C(NC1CCCC1)[C@H]1[C@H](CO)[C@H]2Cn3c(ccc(-c4cccnc4)c3=O)[C@@H]1N2CCc1ccccc1 | x | n | x | n | n | x
O=C(C1CCCC1)N1CC(=O)N2[C@H](CO)[C@H](c3ccc(-c4ccccc4F)cc3)[C@@H]2C1 | x | x | x | n | n | n
CCC(=O)N1CC[C@@H]2[C@H]1c1cc(-c3ccc(F)cc3)ccc1N[C@@H]2CO | x | n | x | n | n | n
COc1cc(SC)ccc1C(=O)Nc1ccc(C)cc1 | n | n | n | n | x | x
COc1ccc(-n2c(-c3ccc(Br)cc3)c[n+]3c2CCC3)cc1 | n | 80.1 | n | n | n | x
